Experimental findings from PubChem BioAssay (NCI) are described below.

Structures are written as SMILES. The panel holds about 83,000 compounds, 20% with a hit somewhere; the sample as a whole holds those more often.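 Compound tested at a single concentration for 48 hours in 96-well plates; a percent growth value below 10 was scored as active.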 The source made the active and inactive calls.

In the first assay the test system is OVCAR-3 ovarian. The assay can be described thus: NCI-60 one-dose screen, 48 h (100 = growth as untreated, 0 = no growth, -100 = all killed). The conditions noted are these: 10 µM unless noted.
On to `CC(C)CCC[C@@H](C)[C@H]1CC[C@H]2[C@@H](Nc3ccc(O)cc3)CCC[C@]12C`, for which the growth is 84.8% (inactive).

Turning to `O=C(c1ccccc1)c1c(/C=C/c2ccc(Cl)cc2)nc2ccccc2c1/C=C/c1cccs1`, the growth is 95.4% (inactive).

As for `CC(=O)n1c(-c2ccc(Cl)cc2)nc2c(c1=O)C(c1ccc(Cl)cc1)c1sc3c(Cl)cccc3c1O2` (stereo not drawn), the growth was -50.4% (active).

Turning to `CN1CCN(CCCOc2ccc3nc(Nc4ccc(F)c(F)c4)ccc3c2)CC1`, the growth was 67.4% (inactive).

Regarding `CS(=O)c1cccc(-c2ccc3nc(N)n(-c4ccc(C(F)(F)F)cc4)c(=O)c3c2)c1` (stereo not drawn), the growth is 101% (inactive).

As to `CC(=O)C(C)Cc1cc2c(cc1C)C(C)(C)CCC2(C)C` (stereo not drawn), the growth is 108% (inactive).

`COc1cc(/C=C2\C(=O)ON=C2C)cc(OC)c1OC`: the growth was 101% (inactive).

`CCCCn1c(=O)c2c(nc3n2CCCN3CCc2ccc(OCC(=O)NCCN(CC)CC)cc2)n(CCCC)c1=O`: the growth is 71.2% (inactive).

In the case of `COc1cc2c(cc1-c1c(C)noc1C)ncc1nc(C3CCC(F)(F)CC3)n(C3CCC(OC(F)F)CC3)c12` (stereo not drawn), the growth is 44.6% (inactive).

As for `CCN(CCNc1ccc(C)c2sc3ccccc3c(=O)c12)CC(C)(C)O`, the growth is 103% (inactive).

For the compound `CCCCCCCCCCCCCCCCCCOc1ccccc1CC(=O)OCCC[N+](C)(C)C`, the growth is 64.3% (inactive).

On to `COc1ccc(C(=NN=C(N)N)c2ccc(OC)cc2)cc1`, for which the growth was 17% (inactive).

As for `Cc1c(C(=O)N[C@@H](Cc2ccccc2)C(=O)C(=O)NCCc2ccccc2)[nH]c2ccccc2c1=O`, the growth is 105% (inactive).

`CC1(c2ccccc2)NC(=O)N(NC(=O)CSc2nc(-c3cccs3)nc3ccccc23)C1=O` (stereo not drawn): the growth was 95.9% (inactive).

With `CCN(CC)Cc1cccc(C(=O)OC)c1`, the growth was 111% (inactive).

For the compound `CCCCc1ccc(Nc2ccc(Nc3ccc(CCCC)cc3S(=O)(=O)O)c3c2C(=O)c2ccccc2C3=O)c(S(=O)(=O)O)c1`, the growth is 103% (inactive).

For the compound `O=C(Nc1ccc(Cl)cc1)Nc1ccc(Cl)c(C(F)(F)F)c1`, the growth was 4.12% (active).

As to `COc1ccc(-c2nc3c(N)c(CO)c(C)nc3o2)cc1`, the growth is 103% (inactive).

Regarding `COc1ccc(NC(=O)c2nc(-c3cc(OC)c(OC)c(OC)c3)n(-c3cccc4ccccc34)n2)cc1OC`, the growth is 27.7% (inactive).

For `COc1ccc(C2C(c3nn[nH]n3)=C(N)Oc3c2ccc2ccccc32)cc1` (stereo not drawn), the growth is 64.7% (inactive).

In the next assay the test system is HS 578T breast. Described as above. The conditions noted are these: 10 µM unless noted.
`C=CCn1c(C)nc2cc(Nc3nc(N4CCCC4)nc4ccccc34)ccc21`: the growth was 86.8% (inactive).

Consider `Cc1ccc(/C=C/c2c(C(=O)/C=C/c3ccc(Cl)cc3)c(C)nc3ccccc23)cc1`, for which the growth was -5.28% (active).

On to `COc1cc(/C=C/C(=O)c2cccc(-n3cc(-c4ccccc4)[nH]c3=O)c2)ccc1O`, for which the growth was 71.3% (inactive).

Regarding `C=CCOC1=CC(=O)c2ccccc2C1=O`, the growth is 81.7% (inactive).

Take `Cn1cc(-c2csc(-c3ccccc3)n2)c2cccnc21`: the growth was 20.8% [100 µM] (inactive).

Take `c1ccc(-c2nc([P+](c3ccccc3)(c3ccccc3)c3ccccc3)c(N3CCOCC3)o2)cc1`: the growth was 24.9% (inactive).

With `O=C(COc1ccc(/C=C2\Oc3ccccc3C2=O)cc1)Nc1nc2c(s1)CCCC2`, the growth was 69.2% (inactive).

Turning to `COc1ccc(C2c3ccc4ccccc4c3Oc3nc(C)[nH]c(=O)c32)cc1` (stereo not drawn), the growth was 96.3% (inactive).

Consider `CN(C)c1ccc(-c2ccc3[nH]c(=O)nc(-c4ccccc4)c3c2)cn1`, for which the growth was 55.6% (inactive).

In the case of `O=C1/C(=C\c2c[nH]c3ccccc23)c2ccccc2N1c1c(Cl)cccc1Cl`, the growth is -11.4% (active).

As to `Cc1cc(/C=C\c2ccc3ccccc3[n+]2C)c(O)c2ncccc12`, the growth is 32.9% (inactive).

With `O=C1N=c2cc3c(cc2=C/C1=C/c1sc(=S)n(CCc2ccc(O)cc2)c1O)OCCO3`, the growth was 74.9% (inactive).

Take `N#Cc1nc(C#N)c(Sc2ccccc2)c(Sc2ccccc2)c1Sc1ccccc1`: the growth was 55.2% (inactive).

For `Cc1cc(NCCCCNc2ccnc3cc(Cl)ccc23)nc(Nc2ccc(C(=O)N3CCCC3)cc2)n1`, the growth is 89.8% (inactive).

With `CC(C)CCC[C@@H](C)[C@H]1CC[C@H]2[C@@H](Nc3ccc(O)cc3)CCC[C@]12C`, the growth was 104% (inactive).

With `O=C(c1ccccc1)c1c(/C=C/c2ccc(Cl)cc2)nc2ccccc2c1/C=C/c1cccs1`, the growth is 106% (inactive).

Regarding `CC(=O)n1c(-c2ccc(Cl)cc2)nc2c(c1=O)C(c1ccc(Cl)cc1)c1sc3c(Cl)cccc3c1O2` (stereo not drawn), the growth was -9.23% (active).

As for `CN1CCN(CCCOc2ccc3nc(Nc4ccc(F)c(F)c4)ccc3c2)CC1`, the growth is 33.8% (inactive).

With `CS(=O)c1cccc(-c2ccc3nc(N)n(-c4ccc(C(F)(F)F)cc4)c(=O)c3c2)c1` (stereo not drawn), the growth was 88.4% (inactive).

Consider `COc1ccc2[nH]c(O)c(/C=c3/cc4c(c(-c5ccc(F)c(OC)c5)n3)=Nc3ccccc3-4)c2c1`, for which the growth was 84.7% (inactive).

For the compound `CC(=O)C(C)Cc1cc2c(cc1C)C(C)(C)CCC2(C)C` (stereo not drawn), the growth is 102% (inactive).

As to `COc1cc(/C=C2\C(=O)ON=C2C)cc(OC)c1OC`, the growth is 92% (inactive).

Consider `CCCCn1c(=O)c2c(nc3n2CCCN3CCc2ccc(OCC(=O)NCCN(CC)CC)cc2)n(CCCC)c1=O`, for which the growth was 20.8% (inactive).

As to `COc1cc2c(cc1-c1c(C)noc1C)ncc1nc(C3CCC(F)(F)CC3)n(C3CCC(OC(F)F)CC3)c12` (stereo not drawn), the growth was 61.4% (inactive).

For `CCN(CCNc1ccc(C)c2sc3ccccc3c(=O)c12)CC(C)(C)O`, the growth is 59.5% (inactive).

As for `CCCCCCCCCCCCCCCCCCOc1ccccc1CC(=O)OCCC[N+](C)(C)C`, the growth was 67.2% (inactive).

As to `COc1ccc(C(=NN=C(N)N)c2ccc(OC)cc2)cc1`, the growth was 65% (inactive).

Regarding `Cc1c(C(=O)N[C@@H](Cc2ccccc2)C(=O)C(=O)NCCc2ccccc2)[nH]c2ccccc2c1=O`, the growth was 105% (inactive).

As to `CC1(c2ccccc2)NC(=O)N(NC(=O)CSc2nc(-c3cccs3)nc3ccccc23)C1=O` (stereo not drawn), the growth was 101% (inactive).

`CCN(CC)Cc1cccc(C(=O)OC)c1`: the growth was 109% (inactive).

As for `CCCCc1ccc(Nc2ccc(Nc3ccc(CCCC)cc3S(=O)(=O)O)c3c2C(=O)c2ccccc2C3=O)c(S(=O)(=O)O)c1`, the growth is 102% (inactive).

With `O=C(Nc1ccc(Cl)cc1)Nc1ccc(Cl)c(C(F)(F)F)c1`, the growth is 19.7% (inactive).

For `COc1cc(/C=N/Nc2ncc(-c3cc4cc5c(cc4o3)OCO5)s2)cc(OC)c1OC`, the growth was 89.6% (inactive).

Regarding `COc1ccc(-c2nc3c(N)c(CO)c(C)nc3o2)cc1`, the growth is 105% (inactive).

`c1ccc(Nc2nc(-c3ccccn3)cs2)nc1`: the growth was 42.9% (inactive).

Regarding `Cc1ccc(S(=O)(=O)Oc2cc(OS(=O)(=O)c3ccc(C)cc3)cc(OS(=O)(=O)c3ccc(C)cc3)c2)cc1`, the growth is 95.8% (inactive).

For `COc1ccc(NC(=O)c2nc(-c3cc(OC)c(OC)c(OC)c3)n(-c3cccc4ccccc34)n2)cc1OC`, the growth was 23.4% (inactive).

Consider `COc1ccc(C2C(c3nn[nH]n3)=C(N)Oc3c2ccc2ccccc32)cc1` (stereo not drawn), for which the growth is 76.4% (inactive).
